The test system of this test is Vero E6 infected with SARS-CoV-2. Briefly: inhibition of SARS-CoV-2 cytopathic effect; higher = more antiviral protection, active = above 15. The following applies: 48 h. For orientation: Cytopathic effects are the visible damage that an infection or toxin causes in cultured cells.

A number with no mark means an inactive call.

Turning to `C1=Cc2cccc(OCC3CNCCO3)c2C1` (stereo not given) [indeloxazine], the “inhibition of SARS-CoV-2 cytopathic effect” value (“inhibition” below) (1 nM) was 1.29%; the “inhibition” value (8.33 nM) was 2.5%; the “inhibition” value (100 nM) is 1.2%; the “inhibition” value (833.33 nM) was 0.43%; the “inhibition” value (10000 nM) was -0.62%.

For `C/C(=C\c1csc(C)n1)[C@@H]1C[C@@H]2O[C@]2(C)CCC[C@H](C)[C@H](O)[C@@H](C)C(=O)C(C)(C)[C@@H](O)CC(=O)N1` [ixabepilone], the “inhibition” value is -3.63% (1 nM); 0.38% (8.33 nM); -5.48% (100 nM); -6.58% (833.33 nM); -2.57% (10000 nM).

In the case of `O=C[C@H](O)[C@@H](O)[C@H](O)CO` [xylose], the “inhibition” value by setting is: (1 nM) 2.36%; (8.33 nM) 1.7%; (100 nM) -0.84%; (833.33 nM) -1.64%; (10000 nM) -4.41%.

Turning to `Cc1cccc(Nc2cc(Cl)nc(SCC(=O)O)n2)c1C` [pirinixic-acid], the “inhibition” value was -0.9% (1 nM); -0.95% (8.33 nM); -1.99% (100 nM); -0.44% (833.33 nM); 2.81% (10000 nM).

Regarding `CN1CCCN=C1/C=C/c1cccs1` [pyrantel-pamoate], the “inhibition” value by setting is: (1 nM) 1.74%; (8.33 nM) 1.39%; (100 nM) 2.36%; (833.33 nM) 0.63%; (10000 nM) -3.05%.

In the case of `C[C@@H]1CCCN1CCc1cc2cc(-c3ccc(C#N)cc3)ccc2o1`, the “inhibition” value (1 nM) was -2.35%; the “inhibition” value (8.33 nM) is -2.18%; the “inhibition” value (100 nM) is 1.55%; the “inhibition” value (833.33 nM) is -0.35%; the “inhibition” value (10000 nM) is 4.34%.

In the case of `COc1ccc2c(c1)c(CC(=O)O)c(C)n2C(=O)c1ccc(Cl)cc1` [indomethacin], the “inhibition” value is -1.21% (1 nM); 0.75% (8.33 nM); -0.25% (100 nM); 0.83% (833.33 nM); 0.17% (10000 nM).

As for `C[C@@H](Oc1cc(-n2cnc3ccc(CN4CCN(C)CC4)cc32)sc1C(N)=O)c1ccccc1C(F)(F)F`, the “inhibition” value runs as follows: (1 nM) 1.38%; (8.33 nM) 0.72%; (100 nM) 1.12%; (833.33 nM) -3.55%; (10000 nM) 54.8% (active).

Take `O=C1C(CC[S+]([O-])c2ccccc2)C(=O)N(c2ccccc2)N1c1ccccc1` (stereo not given) [sulfinpyrazone]: the “inhibition” value (1 nM) is 1.22%; the “inhibition” value (8.33 nM) is 1.51%; the “inhibition” value (100 nM) is -0.06%; the “inhibition” value (833.33 nM) was 0.46%; the “inhibition” value (10000 nM) is 0.32%.

For `CC(=O)N[C@H](Cc1ccc2ccccc2c1)C(=O)N[C@H](Cc1ccc(Cl)cc1)C(=O)N[C@H](Cc1cccnc1)C(=O)N[C@@H](CO)C(=O)N[C@@H](Cc1ccc(O)cc1)C(=O)N[C@H](CCCNC(N)=O)C(=O)N[C@@H](CC(C)C)C(=O)N[C@@H](CCCNC(=N)N)C(=O)N1CCC[C@H]1C(=O)N[C@H](C)C(N)=O` [cetrorelix], the “inhibition” value was -4.73% (1 nM); -2.29% (8.33 nM); 5.4% (100 nM); 5.13% (833.33 nM); 8.43% (10000 nM).

Consider `Oc1ccc2c3c1O[C@H]1c4c(c5ccccc5n4Cc4ccccc4)C[C@@]4(O)[C@@H](C2)N(CC2CC2)CC[C@]314` [N-benzylnaltrindole], for which the “inhibition” value reads like this: (1 nM) 0.62%; (8.33 nM) 0.67%; (100 nM) 2.73%; (833.33 nM) -0.06%; (10000 nM) 34% (active).

As for `O=C(c1ccc(Cl)cc1)N(Cc1ccccc1)C1CCCCC1`, the “inhibition” value by setting is: (1 nM) -1.58%; (8.33 nM) -1.87%; (100 nM) 1.24%; (833.33 nM) -0.21%; (10000 nM) -2.35%.

For `CC(C)c1ccc(NC(=O)c2cccs2)c(-c2nc3ccccc3[nH]c2=O)c1`, the “inhibition” value (1 nM) is -1.18%; the “inhibition” value (8.33 nM) was -0.5%; the “inhibition” value (100 nM) is 0.48%; the “inhibition” value (833.33 nM) was -0.61%; the “inhibition” value (10000 nM) was -1.09%.

For `CN1CC(O)C2=C/C(=N/NC(N)=O)C(=O)C=C21` (stereo not given) [carbazochrome], the “inhibition” value by setting is: (1 nM) 2.27%; (8.33 nM) 3.04%; (100 nM) -0.28%; (833.33 nM) -1.11%; (10000 nM) 0.54%.

Consider `C#C[C@]1(O)CC[C@H]2[C@@H]3CCC4=CC(=O)CC[C@]4(C)[C@H]3CC[C@@]21C` [ethisterone], for which the “inhibition” value was 2.99% (1 nM); 3.61% (8.33 nM); 2.08% (100 nM); -0.95% (833.33 nM); 2.77% (10000 nM).

Consider `COc1ccc2cc(-c3cc(-c4cc(Cl)cc(Cl)c4)nn3[C@@H](C)c3ccc(C(=O)NCCC(=O)O)cc3)ccc2c1`, for which the “inhibition” value reads like this: (1 nM) -1.85%; (8.33 nM) -0.02%; (100 nM) 0.97%; (833.33 nM) 4.66%; (10000 nM) 4.95%.

As for `NC(=O)C(c1ccccc1)(c1ccccc1)[C@@H]1CCN(CCc2ccc3c(c2)CCO3)C1` [darifenacin], the “inhibition” value by setting is: (1 nM) -1.18%; (8.33 nM) 0.61%; (100 nM) 2.83%; (833.33 nM) 0.42%; (10000 nM) -5.65%.
